# Results taken from the supplement of paper PMC10849652.
# About 7,900 targets were measured; listed, in parts, are those with a hit and a random draw of the rest. About 0.6% of all pairs of compound and target were hits. A number with no mark means an inactive call.
# Compound: NCC(=O)Nc1ccc(-n2nc(C(F)(F)F)cc2-c2ccc3c(ccc4ccccc43)c2)cc1
# Assay: log2 fold change, soluble protein after heating vs DMSO (PISA); higher = thermal stabilisation; K562 cells, 10 uM, 30 min; active = over 0.2 and 3.5 SD of the protein, either way, in both replicates (recomputed)
# Method in brief: (§1)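 K562 cells at 2×10^6 cells/mL were treated for 30 min with 10 μM compound, and aliquots were heated for 3 min over 48°C-58°C before pooling. Extraction used PBS with 0.5% NP-40 at 4°C, and soluble protein was the supernatant after 21,000xg for 90 min, measured by TMTpro 16plex LC-MS/MS with channel sums equalised. Thermal stability values, relative to control samples and from duplicates, are log2 fold changes.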
# UniProt Q9UJA2, sequence (Q9UJA2 whole entry, looked up): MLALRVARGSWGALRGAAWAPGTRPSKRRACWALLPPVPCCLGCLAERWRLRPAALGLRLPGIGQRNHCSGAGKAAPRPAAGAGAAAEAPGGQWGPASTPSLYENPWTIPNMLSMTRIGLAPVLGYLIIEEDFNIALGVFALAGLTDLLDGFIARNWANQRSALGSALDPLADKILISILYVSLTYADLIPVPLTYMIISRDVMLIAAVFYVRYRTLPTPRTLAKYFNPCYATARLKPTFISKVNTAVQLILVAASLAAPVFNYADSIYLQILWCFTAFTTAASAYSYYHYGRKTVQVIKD
# UniProt Q8N668, sequence (Q8N668 whole entry, looked up): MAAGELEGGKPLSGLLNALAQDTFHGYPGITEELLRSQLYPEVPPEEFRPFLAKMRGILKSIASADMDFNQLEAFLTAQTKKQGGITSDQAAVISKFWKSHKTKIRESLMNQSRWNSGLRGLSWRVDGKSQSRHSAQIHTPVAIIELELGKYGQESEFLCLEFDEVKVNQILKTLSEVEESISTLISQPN
# UniProt Q6UUV9, sequence (Q6UUV9 whole entry, looked up): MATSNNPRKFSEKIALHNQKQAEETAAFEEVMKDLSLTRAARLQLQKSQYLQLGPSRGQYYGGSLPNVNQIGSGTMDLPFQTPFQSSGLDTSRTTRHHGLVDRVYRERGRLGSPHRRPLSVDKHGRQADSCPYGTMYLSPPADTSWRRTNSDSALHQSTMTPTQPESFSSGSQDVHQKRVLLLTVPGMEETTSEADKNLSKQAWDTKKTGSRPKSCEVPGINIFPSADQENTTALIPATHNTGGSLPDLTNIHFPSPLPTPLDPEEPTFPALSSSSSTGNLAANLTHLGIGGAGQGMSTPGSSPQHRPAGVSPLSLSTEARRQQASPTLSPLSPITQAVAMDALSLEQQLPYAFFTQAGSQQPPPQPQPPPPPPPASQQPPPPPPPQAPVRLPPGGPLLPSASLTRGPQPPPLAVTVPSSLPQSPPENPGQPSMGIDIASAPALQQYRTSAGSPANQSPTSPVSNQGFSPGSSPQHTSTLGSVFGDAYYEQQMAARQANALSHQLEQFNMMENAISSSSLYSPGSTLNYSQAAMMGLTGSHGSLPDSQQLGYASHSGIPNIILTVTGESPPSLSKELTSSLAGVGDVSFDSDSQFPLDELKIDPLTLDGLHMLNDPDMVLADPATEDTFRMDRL
# UniProt Q9BSQ5, sequence (Q9BSQ5 whole entry, looked up): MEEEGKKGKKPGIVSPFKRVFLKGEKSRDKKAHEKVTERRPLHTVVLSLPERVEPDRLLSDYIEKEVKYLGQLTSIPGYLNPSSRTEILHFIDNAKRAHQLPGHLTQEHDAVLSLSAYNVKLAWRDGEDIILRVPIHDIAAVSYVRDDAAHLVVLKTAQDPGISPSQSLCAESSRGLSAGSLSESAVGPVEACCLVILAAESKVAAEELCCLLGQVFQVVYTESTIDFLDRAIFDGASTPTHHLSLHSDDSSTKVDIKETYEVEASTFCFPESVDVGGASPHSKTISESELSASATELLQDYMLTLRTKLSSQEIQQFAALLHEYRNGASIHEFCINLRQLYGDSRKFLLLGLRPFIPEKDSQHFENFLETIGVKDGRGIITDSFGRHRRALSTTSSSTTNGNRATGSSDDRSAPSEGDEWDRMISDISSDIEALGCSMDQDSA
# UniProt Q9P0B6, sequence (Q9P0B6 whole entry, looked up): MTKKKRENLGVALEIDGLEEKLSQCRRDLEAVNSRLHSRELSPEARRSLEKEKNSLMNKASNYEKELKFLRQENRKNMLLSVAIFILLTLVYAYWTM
# UniProt P30281, sequence (P30281 whole entry, looked up): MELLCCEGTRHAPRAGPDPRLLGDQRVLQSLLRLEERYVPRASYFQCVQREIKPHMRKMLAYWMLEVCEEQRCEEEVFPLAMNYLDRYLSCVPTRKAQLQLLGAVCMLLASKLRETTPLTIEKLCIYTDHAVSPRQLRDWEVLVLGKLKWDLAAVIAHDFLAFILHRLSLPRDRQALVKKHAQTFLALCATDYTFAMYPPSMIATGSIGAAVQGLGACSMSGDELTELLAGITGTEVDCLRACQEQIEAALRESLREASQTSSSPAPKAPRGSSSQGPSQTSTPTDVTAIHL
# UniProt Q9UHN6, sequence (Q9UHN6 whole entry, looked up): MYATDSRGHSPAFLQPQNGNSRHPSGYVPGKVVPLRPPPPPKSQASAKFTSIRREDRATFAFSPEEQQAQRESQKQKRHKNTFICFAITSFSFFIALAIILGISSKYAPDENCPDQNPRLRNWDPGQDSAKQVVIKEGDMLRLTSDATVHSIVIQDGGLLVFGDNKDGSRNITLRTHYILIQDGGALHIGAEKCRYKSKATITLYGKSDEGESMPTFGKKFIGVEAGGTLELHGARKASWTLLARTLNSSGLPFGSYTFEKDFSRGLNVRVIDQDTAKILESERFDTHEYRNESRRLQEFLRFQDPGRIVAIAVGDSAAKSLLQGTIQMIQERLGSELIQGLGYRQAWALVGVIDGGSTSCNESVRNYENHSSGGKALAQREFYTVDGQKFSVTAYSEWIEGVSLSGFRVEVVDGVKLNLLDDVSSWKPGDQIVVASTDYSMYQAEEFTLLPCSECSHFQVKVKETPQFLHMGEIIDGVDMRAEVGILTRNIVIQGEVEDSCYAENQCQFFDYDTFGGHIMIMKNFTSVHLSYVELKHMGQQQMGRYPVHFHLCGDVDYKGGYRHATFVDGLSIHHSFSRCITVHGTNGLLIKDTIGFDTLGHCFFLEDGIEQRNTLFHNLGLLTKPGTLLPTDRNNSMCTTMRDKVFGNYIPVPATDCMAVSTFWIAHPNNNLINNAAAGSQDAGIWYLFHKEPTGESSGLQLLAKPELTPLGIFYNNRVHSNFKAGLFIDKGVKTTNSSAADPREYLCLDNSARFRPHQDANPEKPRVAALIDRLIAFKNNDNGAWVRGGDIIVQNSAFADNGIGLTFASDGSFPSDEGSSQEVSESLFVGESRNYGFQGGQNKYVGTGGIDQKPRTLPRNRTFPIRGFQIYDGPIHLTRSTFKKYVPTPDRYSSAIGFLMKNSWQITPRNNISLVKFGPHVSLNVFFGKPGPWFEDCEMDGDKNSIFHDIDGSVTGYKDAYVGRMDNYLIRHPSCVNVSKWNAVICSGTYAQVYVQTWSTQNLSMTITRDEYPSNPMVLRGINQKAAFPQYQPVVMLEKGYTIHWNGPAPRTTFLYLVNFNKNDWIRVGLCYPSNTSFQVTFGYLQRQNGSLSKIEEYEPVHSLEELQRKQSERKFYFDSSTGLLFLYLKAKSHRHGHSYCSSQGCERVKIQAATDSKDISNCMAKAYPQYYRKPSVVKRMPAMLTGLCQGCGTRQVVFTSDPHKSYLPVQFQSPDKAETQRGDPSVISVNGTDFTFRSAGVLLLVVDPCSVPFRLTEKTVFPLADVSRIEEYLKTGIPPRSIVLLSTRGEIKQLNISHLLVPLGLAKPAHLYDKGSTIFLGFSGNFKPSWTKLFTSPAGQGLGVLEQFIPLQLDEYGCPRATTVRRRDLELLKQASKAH
# UniProt A8MTT3, sequence (A8MTT3 whole entry, looked up): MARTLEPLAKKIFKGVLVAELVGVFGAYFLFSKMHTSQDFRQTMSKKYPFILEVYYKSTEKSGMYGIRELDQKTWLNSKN
# UniProt Q6UUV7, sequence (Q6UUV7 whole entry, looked up): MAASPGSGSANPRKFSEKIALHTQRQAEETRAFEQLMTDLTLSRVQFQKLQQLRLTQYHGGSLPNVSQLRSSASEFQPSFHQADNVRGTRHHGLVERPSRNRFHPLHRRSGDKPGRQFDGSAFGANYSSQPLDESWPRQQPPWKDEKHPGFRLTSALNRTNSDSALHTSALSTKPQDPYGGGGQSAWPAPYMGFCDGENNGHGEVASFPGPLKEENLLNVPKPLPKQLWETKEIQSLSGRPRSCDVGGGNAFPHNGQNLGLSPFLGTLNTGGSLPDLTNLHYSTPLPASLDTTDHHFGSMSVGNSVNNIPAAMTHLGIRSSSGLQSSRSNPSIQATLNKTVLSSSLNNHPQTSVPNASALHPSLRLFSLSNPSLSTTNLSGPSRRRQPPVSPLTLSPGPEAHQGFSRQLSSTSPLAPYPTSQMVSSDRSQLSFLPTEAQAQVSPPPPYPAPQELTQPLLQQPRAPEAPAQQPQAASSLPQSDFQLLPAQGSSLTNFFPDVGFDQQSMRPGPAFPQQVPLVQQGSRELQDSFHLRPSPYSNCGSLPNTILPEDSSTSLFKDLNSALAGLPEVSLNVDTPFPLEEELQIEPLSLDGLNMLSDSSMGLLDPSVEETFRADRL
# UniProt O95628, sequence (O95628 whole entry, looked up): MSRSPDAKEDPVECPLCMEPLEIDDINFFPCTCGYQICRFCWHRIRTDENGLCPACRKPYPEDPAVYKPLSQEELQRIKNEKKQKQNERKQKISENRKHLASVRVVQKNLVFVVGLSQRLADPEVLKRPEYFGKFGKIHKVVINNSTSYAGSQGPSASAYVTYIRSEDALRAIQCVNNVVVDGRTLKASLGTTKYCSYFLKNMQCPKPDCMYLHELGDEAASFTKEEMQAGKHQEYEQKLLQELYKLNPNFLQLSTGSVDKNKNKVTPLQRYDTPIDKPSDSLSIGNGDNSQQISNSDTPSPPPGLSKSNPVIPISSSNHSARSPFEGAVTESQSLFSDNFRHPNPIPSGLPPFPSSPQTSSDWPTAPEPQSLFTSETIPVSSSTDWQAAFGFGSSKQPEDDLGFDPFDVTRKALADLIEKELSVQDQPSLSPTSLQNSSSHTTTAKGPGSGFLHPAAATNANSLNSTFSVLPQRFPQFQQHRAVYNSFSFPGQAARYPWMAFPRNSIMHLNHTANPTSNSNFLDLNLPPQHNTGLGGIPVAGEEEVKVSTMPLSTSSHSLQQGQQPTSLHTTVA
# UniProt Q7Z4R8, sequence (Q7Z4R8 whole entry, looked up): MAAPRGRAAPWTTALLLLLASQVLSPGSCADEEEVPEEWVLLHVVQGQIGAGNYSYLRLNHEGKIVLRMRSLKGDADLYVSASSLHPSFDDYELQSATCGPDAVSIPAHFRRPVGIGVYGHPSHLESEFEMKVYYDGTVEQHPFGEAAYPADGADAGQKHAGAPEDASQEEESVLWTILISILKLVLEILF
# UniProt P33552, sequence (P33552 whole entry, looked up): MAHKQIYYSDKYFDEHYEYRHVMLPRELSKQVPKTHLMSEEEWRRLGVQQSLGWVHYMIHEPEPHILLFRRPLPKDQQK
row,Target,log2 fold change
1,CCDC82 (UniProt Q8N4S0),-0.063
2,CREB3L2 (UniProt Q70SY1),0.035
3,CNOT4 isoform 9 (UniProt O95628),0.11
4,CRTC1 isoform 2 (UniProt Q6UUV9),0.01
5,CCM2 isoform 2 (UniProt Q9BSQ5),-0.067
6,CRLS1 (UniProt Q9UJA2),0.06
7,CA1 (UniProt E5RIF9),-0.029
8,CFAP47 (UniProt Q6ZTR5),-0.024
9,CLN3 (UniProt Q13286),-0.124
10,CEMIP2 (UniProt Q9UHN6),-0.072
11,CCDC57 (UniProt Q2TAC2),-0.04
12,CLCN5 isoform 2 (UniProt P51795),0.004
13,C6orf120 (UniProt Q7Z4R8),-0.018
14,CRTC3 (UniProt Q6UUV7),0.001
15,CEBPZOS (UniProt A8MTT3),0.028
16,COMMD1 (UniProt Q8N668),-0.069
17,CCND3 (UniProt P30281),0.184
18,CLINT1 (UniProt Q14677),0.034

# Compound: Nc1ccccc1NC(=O)c1ccc(CNC(=O)OCc2cccnc2)cc1 [entinostat]
# Assay: as above
# Method in brief: as §1
row,Target,log2 fold change
1,CRTC1 isoform 2 (UniProt Q6UUV9),0.044
2,CCDC167 (UniProt Q9P0B6),0.031
3,CCM2 isoform 2 (UniProt Q9BSQ5),0.326 (active)
4,CRLS1 (UniProt Q9UJA2),0.151
5,CD68 (UniProt P34810),-0.33
6,CD84 (UniProt Q9UIB8),0.234
7,CCDC57 (UniProt Q2TAC2),-0.031
8,C6orf120 (UniProt Q7Z4R8),0.083
9,CRTC3 (UniProt Q6UUV7),0.057
10,COMMD3-BMI1 (UniProt R4GMX3),-0.062
11,COMMD1 (UniProt Q8N668),0.008

# Compound: O=C(CCCCCCC(=O)Nc1ccccc1)NO [vorinostat]
# Assay: as above
# Method in brief: as §1
row,Target,log2 fold change
1,CKS2 (UniProt P33552),0.28
2,CASP7 isoform 3 (UniProt P55210),0.044
3,"CCDC187, A0A1W2PQX5",-0.042
4,CNOT4 isoform 9 (UniProt O95628),-0.003
5,CRTC1 isoform 2 (UniProt Q6UUV9),0.012
6,CCDC167 (UniProt Q9P0B6),0.008
7,CCM2 isoform 2 (UniProt Q9BSQ5),-0.038
8,CRLS1 (UniProt Q9UJA2),-0.005
9,CFAP58 (UniProt Q5T655),0.018
10,CEMIP2 (UniProt Q9UHN6),0.038
11,CLCN5 isoform 2 (UniProt P51795),0.062
12,COMMD3-BMI1 (UniProt R4GMX3),0.109
13,CEBPZOS (UniProt A8MTT3),-0.03
14,COMMD1 (UniProt Q8N668),-0.032
15,CCND3 (UniProt P30281),0.048
